What is called GI50 is the concentration at which growth is held to half of that of the control. A lower GI50 goes with more potent growth inhibition.

Where “and” joins values, the source holds several entries; their conditions need not be identical. Identical values can stand only once. Only a part of the results of these assays is listed, not drawn at random. For part of these data: Results with a measured potency or affinity are listed apart. Calls of active or inactive are those of the source. Unless noted, the rule behind the calls is not given here.

Data on 9 compounds can be found in ChEMBL document CHEMBL1201862, “PubChem BioAssay data set” (2004).

Assay [1] deals with Pyruvate kinase PKM (Homo sapiens) (UniProt P14618). As to the kind of experiment: qHTS Assay for Activators of Human Muscle Pyruvate Kinase. The assay is classed as functional. (Quantitative high-throughput screening tests each substance at several concentrations.)
For assay [2], the target named is Hypoxia-inducible factor 1-alpha (Homo sapiens) (UniProt Q16665). As to the kind of experiment: qHTS Assay for Identification of Small Molecule Agonists for Hypoxia Response Element Signaling Pathway. [Related pubchem assays: 915 ]. Format: functional.
The target in assay [3] is T1, M-phase phosphoprotein 8 (Homo sapiens) (UniProt Q99549).
T1 sequence (whole entry): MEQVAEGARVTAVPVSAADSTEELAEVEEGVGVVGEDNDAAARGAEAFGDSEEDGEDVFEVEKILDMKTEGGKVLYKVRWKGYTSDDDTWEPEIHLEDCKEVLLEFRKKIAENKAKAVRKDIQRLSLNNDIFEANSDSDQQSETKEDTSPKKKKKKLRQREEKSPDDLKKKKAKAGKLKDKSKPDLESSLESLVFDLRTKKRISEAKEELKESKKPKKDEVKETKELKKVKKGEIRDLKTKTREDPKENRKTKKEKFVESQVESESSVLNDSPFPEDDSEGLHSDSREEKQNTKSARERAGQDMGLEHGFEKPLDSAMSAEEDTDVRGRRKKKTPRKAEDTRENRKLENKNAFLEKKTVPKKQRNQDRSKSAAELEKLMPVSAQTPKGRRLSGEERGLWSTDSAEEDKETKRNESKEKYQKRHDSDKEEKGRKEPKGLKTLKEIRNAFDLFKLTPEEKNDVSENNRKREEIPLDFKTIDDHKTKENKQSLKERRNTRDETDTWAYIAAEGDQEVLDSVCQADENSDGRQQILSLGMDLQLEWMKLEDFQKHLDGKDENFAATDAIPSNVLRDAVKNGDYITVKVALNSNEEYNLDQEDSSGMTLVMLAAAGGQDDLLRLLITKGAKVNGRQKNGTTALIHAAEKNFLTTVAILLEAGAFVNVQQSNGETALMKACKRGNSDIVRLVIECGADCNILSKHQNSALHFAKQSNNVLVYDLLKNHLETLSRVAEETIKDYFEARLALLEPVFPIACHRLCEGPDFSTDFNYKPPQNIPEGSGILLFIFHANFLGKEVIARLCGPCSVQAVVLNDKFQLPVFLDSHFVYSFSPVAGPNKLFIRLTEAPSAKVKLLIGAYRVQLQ

Assay [4] concerns the target ATPase family AAA domain-containing protein 5 (Homo sapiens) (UniProt Q96QE3). As to the kind of experiment: qHTS screen for small molecules that inhibit ELG1-dependent DNA repair in human embryonic kidney (HEK293T) cells expressing luciferase-tagged ELG1: Hit Confirmation using MMS Stimulated ELG1. The assay is classed as functional.
Assay [5] in a line: DNA binders by acridine orange displacement, dose response, counter-screen for EWS/Fli inhibitor project, biochemical, fluorescence polarization, cherry-pick (AID 720586). For orientation: The purpose of a counterscreen is to sort out artefacts and off-target activity.
In assay [6] the target is T2, DNA polymerase eta (Homo sapiens) (UniProt Q9Y253).
T2 sequence (whole entry): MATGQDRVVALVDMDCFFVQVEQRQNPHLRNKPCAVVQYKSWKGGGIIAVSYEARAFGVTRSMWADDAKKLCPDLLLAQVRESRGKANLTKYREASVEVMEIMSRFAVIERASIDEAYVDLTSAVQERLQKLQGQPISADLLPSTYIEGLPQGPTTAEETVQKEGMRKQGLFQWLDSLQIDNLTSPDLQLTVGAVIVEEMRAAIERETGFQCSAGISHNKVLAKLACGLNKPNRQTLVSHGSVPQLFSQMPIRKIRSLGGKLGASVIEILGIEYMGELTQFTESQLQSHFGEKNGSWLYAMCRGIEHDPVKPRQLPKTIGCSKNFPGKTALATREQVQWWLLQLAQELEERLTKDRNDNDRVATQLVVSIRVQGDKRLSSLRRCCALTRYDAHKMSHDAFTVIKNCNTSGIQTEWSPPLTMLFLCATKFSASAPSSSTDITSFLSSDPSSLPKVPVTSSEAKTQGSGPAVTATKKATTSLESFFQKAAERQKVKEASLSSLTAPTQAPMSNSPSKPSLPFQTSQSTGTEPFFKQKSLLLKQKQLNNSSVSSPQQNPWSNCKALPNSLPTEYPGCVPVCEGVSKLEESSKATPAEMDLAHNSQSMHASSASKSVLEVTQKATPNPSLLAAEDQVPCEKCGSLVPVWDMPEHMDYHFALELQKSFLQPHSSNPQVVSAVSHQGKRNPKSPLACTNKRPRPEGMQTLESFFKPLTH
As to the kind of experiment: qHTS for Inhibitors of Polymerase Eta: Confirmatory Assay for Cherry-picked Compounds. Format: functional.

In assay [7] the target is Nuclear factor erythroid 2-related factor 2 (Homo sapiens) (UniProt Q16236).
Assay [8] has as its target T3, DNA polymerase kappa (Homo sapiens) (UniProt Q9UBT6).
T3 sequence (whole entry): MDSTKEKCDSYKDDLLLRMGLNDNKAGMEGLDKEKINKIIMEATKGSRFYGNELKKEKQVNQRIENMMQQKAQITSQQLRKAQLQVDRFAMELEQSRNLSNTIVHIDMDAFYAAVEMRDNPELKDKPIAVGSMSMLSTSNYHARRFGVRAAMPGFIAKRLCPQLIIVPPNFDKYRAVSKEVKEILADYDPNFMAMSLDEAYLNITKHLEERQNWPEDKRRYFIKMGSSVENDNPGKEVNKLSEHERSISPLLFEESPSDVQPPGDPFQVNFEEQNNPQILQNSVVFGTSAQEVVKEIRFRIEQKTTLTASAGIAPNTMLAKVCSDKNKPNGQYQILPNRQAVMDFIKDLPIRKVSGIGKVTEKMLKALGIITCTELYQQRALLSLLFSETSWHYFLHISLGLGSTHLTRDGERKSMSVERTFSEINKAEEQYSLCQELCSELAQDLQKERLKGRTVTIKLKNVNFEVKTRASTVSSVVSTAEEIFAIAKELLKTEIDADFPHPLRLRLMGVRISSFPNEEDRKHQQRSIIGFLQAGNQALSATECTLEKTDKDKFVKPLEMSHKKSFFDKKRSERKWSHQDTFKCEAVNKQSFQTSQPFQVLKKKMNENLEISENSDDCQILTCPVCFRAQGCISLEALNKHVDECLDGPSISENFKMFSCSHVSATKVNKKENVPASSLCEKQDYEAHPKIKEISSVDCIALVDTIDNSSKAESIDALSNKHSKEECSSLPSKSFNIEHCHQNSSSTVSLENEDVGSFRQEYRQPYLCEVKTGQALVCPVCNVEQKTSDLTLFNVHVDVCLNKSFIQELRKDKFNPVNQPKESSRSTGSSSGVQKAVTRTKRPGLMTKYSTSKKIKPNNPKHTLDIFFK

Chain of Hypoxia-inducible factor 1-alpha (Homo sapiens) (Q16665 whole entry, looked up): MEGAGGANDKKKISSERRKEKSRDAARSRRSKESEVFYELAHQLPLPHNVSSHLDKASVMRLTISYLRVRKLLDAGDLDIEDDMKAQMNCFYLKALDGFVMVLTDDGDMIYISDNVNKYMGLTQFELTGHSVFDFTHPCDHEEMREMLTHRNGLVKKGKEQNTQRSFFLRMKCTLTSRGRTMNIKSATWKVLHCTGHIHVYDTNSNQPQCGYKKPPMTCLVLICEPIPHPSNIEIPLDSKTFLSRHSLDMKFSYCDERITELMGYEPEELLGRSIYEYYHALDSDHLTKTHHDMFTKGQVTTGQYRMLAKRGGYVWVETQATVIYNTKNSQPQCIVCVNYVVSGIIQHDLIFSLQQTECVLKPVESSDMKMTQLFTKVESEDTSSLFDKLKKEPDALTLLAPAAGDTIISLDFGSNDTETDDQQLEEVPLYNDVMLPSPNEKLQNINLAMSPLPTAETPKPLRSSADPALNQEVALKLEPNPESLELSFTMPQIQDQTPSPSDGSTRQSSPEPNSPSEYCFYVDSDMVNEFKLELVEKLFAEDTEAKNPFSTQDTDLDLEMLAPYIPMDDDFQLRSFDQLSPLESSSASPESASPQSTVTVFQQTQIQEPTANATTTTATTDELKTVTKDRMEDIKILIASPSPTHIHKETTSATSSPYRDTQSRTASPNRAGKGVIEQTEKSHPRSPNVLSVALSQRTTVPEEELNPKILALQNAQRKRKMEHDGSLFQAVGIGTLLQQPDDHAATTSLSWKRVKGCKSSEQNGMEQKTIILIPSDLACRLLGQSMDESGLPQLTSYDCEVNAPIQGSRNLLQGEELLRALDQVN
Chain of Nuclear factor erythroid 2-related factor 2 (Homo sapiens) (Q16236 whole entry): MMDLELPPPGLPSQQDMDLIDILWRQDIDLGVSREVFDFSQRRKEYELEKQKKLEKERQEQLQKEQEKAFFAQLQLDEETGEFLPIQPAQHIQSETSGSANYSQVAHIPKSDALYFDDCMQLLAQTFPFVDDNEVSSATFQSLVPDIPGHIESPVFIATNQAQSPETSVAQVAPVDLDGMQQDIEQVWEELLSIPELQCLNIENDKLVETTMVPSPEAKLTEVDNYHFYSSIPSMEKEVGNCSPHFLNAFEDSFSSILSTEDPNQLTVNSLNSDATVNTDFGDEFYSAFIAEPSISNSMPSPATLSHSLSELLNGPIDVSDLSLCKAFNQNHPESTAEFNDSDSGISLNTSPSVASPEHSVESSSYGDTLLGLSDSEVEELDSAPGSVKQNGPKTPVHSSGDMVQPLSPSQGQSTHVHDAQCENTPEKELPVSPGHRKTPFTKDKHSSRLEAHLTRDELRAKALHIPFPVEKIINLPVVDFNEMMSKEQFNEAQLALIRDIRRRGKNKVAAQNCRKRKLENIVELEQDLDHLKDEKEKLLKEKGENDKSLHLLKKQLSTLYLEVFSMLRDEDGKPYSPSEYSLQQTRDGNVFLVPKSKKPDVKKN
Chain of ATPase family AAA domain-containing protein 5 (Homo sapiens) (Q96QE3 whole entry, the tested form may be a part): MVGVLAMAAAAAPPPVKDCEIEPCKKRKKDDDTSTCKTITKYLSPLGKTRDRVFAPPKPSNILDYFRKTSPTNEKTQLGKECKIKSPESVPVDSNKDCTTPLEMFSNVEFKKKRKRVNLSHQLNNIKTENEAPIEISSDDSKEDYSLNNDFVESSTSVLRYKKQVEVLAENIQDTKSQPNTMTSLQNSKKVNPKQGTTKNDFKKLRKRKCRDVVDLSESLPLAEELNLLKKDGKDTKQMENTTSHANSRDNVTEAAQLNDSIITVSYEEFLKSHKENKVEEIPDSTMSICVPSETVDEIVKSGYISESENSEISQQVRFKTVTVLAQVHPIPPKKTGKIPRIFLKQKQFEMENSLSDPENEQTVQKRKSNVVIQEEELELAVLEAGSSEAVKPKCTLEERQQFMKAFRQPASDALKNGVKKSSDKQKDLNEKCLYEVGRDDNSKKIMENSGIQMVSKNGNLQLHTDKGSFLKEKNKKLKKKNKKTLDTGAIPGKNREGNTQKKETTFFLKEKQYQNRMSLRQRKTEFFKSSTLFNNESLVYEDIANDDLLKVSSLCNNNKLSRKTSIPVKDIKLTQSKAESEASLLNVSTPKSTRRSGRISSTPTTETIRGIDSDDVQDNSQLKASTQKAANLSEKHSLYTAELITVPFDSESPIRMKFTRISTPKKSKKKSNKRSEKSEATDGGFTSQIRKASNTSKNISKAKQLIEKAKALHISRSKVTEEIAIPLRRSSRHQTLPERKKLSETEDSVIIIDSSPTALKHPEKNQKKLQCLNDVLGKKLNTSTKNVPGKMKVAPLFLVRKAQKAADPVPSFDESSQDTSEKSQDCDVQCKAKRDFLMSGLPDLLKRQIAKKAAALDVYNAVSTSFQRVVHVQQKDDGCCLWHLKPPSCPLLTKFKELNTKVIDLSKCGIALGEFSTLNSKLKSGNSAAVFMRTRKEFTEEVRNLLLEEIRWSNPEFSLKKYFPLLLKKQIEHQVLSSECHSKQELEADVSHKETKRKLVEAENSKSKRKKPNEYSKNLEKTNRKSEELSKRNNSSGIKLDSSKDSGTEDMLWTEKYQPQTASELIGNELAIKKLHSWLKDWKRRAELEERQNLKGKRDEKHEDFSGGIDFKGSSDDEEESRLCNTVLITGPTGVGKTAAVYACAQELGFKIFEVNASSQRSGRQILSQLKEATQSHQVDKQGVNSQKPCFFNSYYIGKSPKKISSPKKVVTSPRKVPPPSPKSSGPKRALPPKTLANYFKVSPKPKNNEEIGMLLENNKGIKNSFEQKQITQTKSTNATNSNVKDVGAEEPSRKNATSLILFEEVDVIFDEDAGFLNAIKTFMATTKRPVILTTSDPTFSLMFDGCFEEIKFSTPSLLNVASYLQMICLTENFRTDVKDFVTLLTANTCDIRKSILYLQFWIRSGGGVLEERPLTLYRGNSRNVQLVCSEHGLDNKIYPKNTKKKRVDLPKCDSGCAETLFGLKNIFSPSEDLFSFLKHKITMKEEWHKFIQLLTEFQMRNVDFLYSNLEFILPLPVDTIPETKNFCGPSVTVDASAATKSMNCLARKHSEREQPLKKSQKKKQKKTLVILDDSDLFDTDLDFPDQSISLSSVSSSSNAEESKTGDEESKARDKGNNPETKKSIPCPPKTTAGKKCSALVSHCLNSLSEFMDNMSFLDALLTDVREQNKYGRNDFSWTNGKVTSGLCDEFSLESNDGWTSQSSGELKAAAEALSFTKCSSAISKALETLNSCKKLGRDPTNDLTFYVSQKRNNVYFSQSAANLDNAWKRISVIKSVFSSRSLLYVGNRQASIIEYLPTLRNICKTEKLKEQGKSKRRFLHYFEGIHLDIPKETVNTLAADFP
Chain of Pyruvate kinase PKM (Homo sapiens) (P14618 2-531 limits assumed): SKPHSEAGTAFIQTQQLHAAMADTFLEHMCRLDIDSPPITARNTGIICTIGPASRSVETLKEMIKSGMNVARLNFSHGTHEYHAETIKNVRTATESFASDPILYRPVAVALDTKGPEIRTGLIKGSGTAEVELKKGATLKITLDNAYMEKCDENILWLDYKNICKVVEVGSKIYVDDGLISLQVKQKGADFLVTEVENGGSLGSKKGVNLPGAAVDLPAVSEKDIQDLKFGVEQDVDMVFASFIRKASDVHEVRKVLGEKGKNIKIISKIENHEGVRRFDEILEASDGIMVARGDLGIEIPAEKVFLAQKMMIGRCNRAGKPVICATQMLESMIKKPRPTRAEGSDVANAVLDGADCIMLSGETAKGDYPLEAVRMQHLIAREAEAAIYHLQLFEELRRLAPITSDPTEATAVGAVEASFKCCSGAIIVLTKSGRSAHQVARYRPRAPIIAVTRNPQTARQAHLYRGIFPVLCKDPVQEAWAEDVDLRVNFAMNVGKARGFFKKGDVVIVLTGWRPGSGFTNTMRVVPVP

Turning to `N[C@H](CCC(=O)O)C(=O)O`, the Potency entry in assay [1] was “inactive”.
For the compound `O=C(O)Cc1ccccc1Nc1c(Cl)cccc1Cl`, in [2], the Potency is 6.31 µM (active) and 25.1 µM (active). The Potency entry in [3] was “inactive”.
For `O=C(O)c1cc(/N=N/c2ccc(S(=O)(=O)Nc3ccccn3)cc2)ccc1O`, in assay [4], the Potency entry is “inactive”.
As for `Nc1nc2cc3c(cc2cc1C(=O)NCCc1c[nH]c2ccccc12)OCO3`, the AbsAC35 in assay [5] was 251 µM (active).
Same read-out and setting: under `COc1ccc(C2=Nn3c(nnc3-c3ccccc3F)SC2)cc1OC1CCOC1` (configuration not stated) stands 137 µM (active).
Take `CC(C)(O)c1ccccc1CC[C@@H](SCC1(CC(=O)O)CC1)c1cccc(/C=C/c2ccc3ccc(Cl)cc3n2)c1`: the Potency in assay [6] was 213 µM (active).
As for CISPLATIN, CHEMBL11359, the values for the concentration for 50% growth inhibition (GI50) in the assay with P388/ADR, in the assay with SN12K1 and in the assay with P388 were 0.561 µM, 4.06 µM and 0.248 µM, respectively.
In the case of `CC(=O)OCc1ccccc1`, the Potency in assay [7] was 30.6 µM (active).
Consider `Cc1cc(C)c(NC(=O)Cn2c(=O)n(Cc3ccc(C(=O)NCc4ccco4)cc3)c(=O)c3sccc32)c(C)c1`, for which the Potency in assay [8] is 299 µM (active).
